D1 agonist: human D1 receptor agonism; P21728; HEK293 T-REx D1 cells, calcium flux, agonist mode; activation, % at 2 µM; 360,000 tested, 1% active; AID 504660; further: 0% is about no effect
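Agonism was scored from calcium flux recorded over 180 s (1 read/s) after pintool compound addition, following a 10-cycle baseline. Cells were inducible force-coupled HEK293 TREx D1, plated overnight at 30 C and loaded with no-wash calcium dye.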
D1 antag: antagonists of human D1 dopamine receptor | HEK293 TREx D1 cells, calcium flux, dopamine EC80; hits give low values | 360,000 tested, 3.2% active | activity change, negative = inhibition, % at 10 µM; in the data active means activity change below about -30%; further: on the % scale 0 is the no-effect control and ±100 the full control effect
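Tetracycline-induced HEK293 T-REx cells with force-coupled D1 receptor were loaded with a no-wash calcium dye. Compound was added after a 10 s baseline and read kinetically for 180 s; EC80 dopamine was then added and calcium flux followed another 180 s.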
TRHR PAM: allosteric enhancers of human TRH receptor | 360,000 tested, 0.66% active | TRHR cells, fluo-8 calcium fluorescence, EC20 TRH enhancement | AID 493056 | enhancement, % at 2 µM; in the data active means enhancement above about 30%; further: 0% is about no effect
Target sequence (P34981 whole entry, looked up): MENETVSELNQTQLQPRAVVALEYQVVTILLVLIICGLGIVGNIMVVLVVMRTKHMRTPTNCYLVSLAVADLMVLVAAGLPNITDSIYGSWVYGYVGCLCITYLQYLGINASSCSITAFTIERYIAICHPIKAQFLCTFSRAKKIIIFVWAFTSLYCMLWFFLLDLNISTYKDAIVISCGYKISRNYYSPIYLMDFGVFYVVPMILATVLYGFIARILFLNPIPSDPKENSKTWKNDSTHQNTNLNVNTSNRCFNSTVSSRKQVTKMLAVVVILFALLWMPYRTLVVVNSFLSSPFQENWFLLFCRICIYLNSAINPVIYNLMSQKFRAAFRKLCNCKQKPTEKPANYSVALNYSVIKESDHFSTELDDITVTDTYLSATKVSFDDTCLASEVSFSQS
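Enhancer read-out: after compound pinning and an initial kinetic agonist-mode read, an EC20 of TRH (10 nM final) was injected and fluo-8 calcium signal (Ex 480/Em 530) followed at 1 s/cycle for 100 cycles in TRHR-expressing cells.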
Epigenetic derep: derepresses silenced GFP reporter in murine cells; murine LDR cells, GFP reporter derepression, 30 h; Potency, µM (highest dose often 53.9 µM), inactives show top-dose GFP activation, usual class: activators; 280,000 tested, 0.2% active; AID 1865; active means well fitted activation curve with a large enough effect; inconclusive means small, poorly fitted or top-dose-only effect; further: potency means the concentration at half of the fitted maximal effect; % of control where 0% means no effect; nearly all actives have a fitted effect of over 60% in size
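Murine LDR cells bearing a silenced CMV-driven GFP reporter were exposed to compound for 30 h at 37 C. After PBS washes, GFP-positive cells (20-120 um objects) counted by laser-scanning microplate cytometry.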
TRHR agonist: agonists of human TRH receptor; activation, % at 2 µM; 360,000 tested, 0.18% active; AID 493084; P34981; TRHR cells, calcium flux fluo-8, FDSS agonist mode; further: 0% is about no effect
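TRHR-expressing cells, plated overnight in medium with 10% serum, were loaded with fluo-8 calcium dye at room temperature. After a 10 s baseline, library compound was pin-added and calcium release was recorded kinetically (ex 480/em 530) as agonist response.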
D1 PAM: human D1 dopamine receptor positive modulation | 360,000 tested, 0.036% active | potentiation, % at 10 µM | HEK293 TREx D1 cells, calcium flux, dopamine EC20 potentiation | AID 504651; in the data active means potentiation above about 30%; further: 0% is about no effect
* hit, by the source's call; u = inconclusive; x = no result given; [ ] = remark or other dose. The list is not random: actives were taken first. Their share in the collection is about 4.6%. Unless noted, no stated cut-off is given here; in the data, active means activation above about 30%; inactive means the rest.

SMILES | D1 agonist | D1 antag | TRHR PAM | Epigenetic derep | TRHR agonist | D1 PAM
C=CCOC(=O)C1=C(C)NC(=O)NC1/C=C/c1ccccc1 (centres undefined) | 1 | -31* | 4 | -1% | 0 | -4
CCc1ccc2oc(-c3cccc(NC(=O)C(C)(C)Oc4ccc(Br)cc4)c3)nc2c1 | 10 | -8 | 3 | -1% | 4 | 1
O=C(COC(=O)C12CC3CC(CC(C3)C1)C2)Nc1nccs1 | 6 | -34* | -1 | -1% | 1 | 3
O=c1oc2ccc3ccccc3c2cc1-c1nnc(-c2ccccc2)o1 | 5 | 4 | -10 | -1% | 0 | -4
S=C(Nc1ccc(Br)cc1)NC1CCCC1 | 16 | -50* | -8 | 1% | 1 | -7
CCN(CC)C(=O)CSc1nnc(-c2cccs2)n1Cc1ccco1 | 3 | -32* | -1 | 1% | 0 | -6
Cc1ccc(CNC(=O)c2ccc(Cn3c(=O)c4ccccc4n(CC(=O)Nc4ccc(C)cc4)c3=O)cc2)cc1 | 33* | 6 | 6 | 2% | 1 | 2
Cc1ccccc1OCC(=O)Nc1ccncc1 | 12 | -18 | 2 | x | -1 | -4
CCC(C(=O)N1CCN(c2cc(Cl)ccc2C)CC1)n1nc(C)c2sc3ccccc3c2c1=O (centres undefined) | -2 | 5 | 20 | -3% | -1 | 3
O=[N+]([O-])c1ccc(N/N=C/c2sc(N3CCOCC3)nc2-c2ccccc2)c(S(=O)(=O)Nc2ccc(Cl)cc2)c1 | 62* | -35* | -2 | u | 15 | -4
COc1ccc(C2/C=C\CN(C(=O)c3ccc(C)cc3)[C@H](Cc3ccccc3)C(=O)N2Cc2ccc(F)cc2)cc1 (some centres undefined) | 3 | -50* | 6 | -2% | 0 | 6
CC(=O)c1c(C)nc2nc(-c3ccccc3)nn2c1C | 0 | -1 | 2 | 0% | 0 | -2
COC(=O)C1CCN(CC(=O)Nc2ccccc2Sc2ccccc2)CC1 | 8 | 2 | 35* | -2% | 1 | 8
CCOC(=O)c1c(CC(C)C)csc1/N=C/C1C(=O)CC(C)(C)CC1=O | 32* | -4 | 13 | -1% | 12 | -2
CCN(CCNS(=O)(=O)c1ccc2c(c1)oc(=O)n2C)c1ccccc1 | 4 | -31* | 1 | 2% | 0 | -7
COC(=O)C1CCN(Cc2cn(Cc3ccccc3)nc2-c2cc3ccccc3o2)CC1 | 6 | -5 | 2 | -1% | 1 | 2
CCOc1ccc(-c2nc(Cn3c(=O)cc(-c4ccccc4)c4c(C)nn(C)c43)c(C)o2)cc1 | 2 | 13 | 6 | 0% | 0 | -4
Cc1ccc(NC(=S)N(CCCN2CCOCC2)Cc2ccco2)cc1C | -1 | 8 | -1 | 0% | 1 | 0
Cc1ccc(NC(=O)CSc2nnc(CCNC(=O)OC(C)(C)C)o2)c(C)c1 | -2 | x | -2 | -2% | 0 | -1
CCc1ccccc1NC(=O)Cn1c2ncccc2c(=O)n1-c1ccccc1 | 5 | -45* | 25 | 7% | -1 | -8
CCOC(=O)N1CCC(N2Cc3cccc(C(=O)Nc4ccc(CC)cc4)c3C2=O)CC1 | 1 | -3 | 3 | -1% | 1 | -1
COc1cc(NC(=O)CN2C(=O)c3ccccc3Sc3ccc(C(=O)N4CCCC4)cc32)cc(OC)c1 | 7 | -4 | -8 | 0% | 0 | -2
Cc1ccccc1OCCSCc1nc2ccccc2[nH]1 | 8 | -30* | -2 | 0% | -3 | -9
Cc1ccccc1CNC(=O)CN1C(=O)CCCc2ccccc21 | -1 | 0 | 2 | 0% | 0 | 6
O=C(CSc1oc(-c2ccccc2)nc1S(=O)(=O)c1ccc(Br)cc1)c1ccccc1 | 4 | -10 | 1 | -2% | 1 | -1
SMILES | D1 agonist | D1 antag | TRHR PAM | Epigenetic derep | TRHR agonist | D1 PAM
CCN(CC)C(=O)Cn1cc(C(=O)C(=O)NCCc2ccccc2)c2ccccc21 | 1 | -3 | -7 | x | -1 | 0
COc1ccc2nc(/N=C\N(C)C)sc2c1 | 2 | -23 | 5 | -1% | 0 | -4
CCOC(=O)c1cc(-c2ccc(OC)cc2)n(CCC(=O)Nc2nc3ccc(OCC)cc3s2)c1C | 2 | 1 | 6 | 0% | 0 | -2
CCC(=O)NC(c1ccc(Br)o1)c1cc(Cl)c2cccnc2c1O (centres undefined) | 89* | 15 | 4 | x | 30* | 4
Cc1cc2nc(C)c(=O)n(C)c2cc1C | -1 | -38* | 11 | 1% | 0 | -8
O=C(c1ccc(CS(=O)Cc2ccccc2Cl)o1)N1CCN(c2ccccn2)CC1 (centres undefined) | -1 | -3 | -4 | x | 0 | -5
Fc1ccc(/C=N/NC(=S)Nc2ccc(Cl)cc2Cl)cc1 | 5 | -2 | -15 | 0% | 0 | -2
Cc1ccc(NC(=O)[C@@H](c2ccccc2)N2Cc3ccccc3C2=O)cc1F | 2 | 4 | 4 | 0% | 1 | -5
CCCNC(=O)C1CN(S(=O)(=O)c2ccc(C)cc2)c2ccccc2O1 (centres undefined) | 0 | -6 | 1 | x | 0 | -8
CC(C)CCn1c(N2CCCC2)nc2c1c(=O)[nH]c(=O)n2C | 4 | -38* | -8 | x | -1 | -5
CCCCCS(=O)(=O)CCCCCCCCCCn1c(-c2ccc(O)cc2)c(C)c2cc(O)ccc21 | x | x | x | 1% | x | x
Cc1ccc(OCC(=O)NCC(=O)OCc2cc(=O)n3nc(CC(C)C)sc3n2)cc1 | 1 | -36* | 10 | 0% | -1 | -9
COc1cccc(N2CC34C=CC(O3)C(C(=O)O)C4C2=O)c1 (centres undefined) | 0 | -42* | -2 | 2% | 1 | 0
COc1cccc(N2CCc3c(C)nc4ccc(Cl)cc4c32)c1 | 0 | 3 | 8 | x | -1 | -11
O=C(C1CCN(CC2CC=CCC2)CC1)N(CCc1ccccc1)Cc1ccccc1 (centres undefined) | 3 | 4 | -6 | 0% | 1 | -3
COc1cccc(OCc2ccc(Cl)cc2)c1C#N | 2 | -51* | 0 | -3% | 0 | -6
Cc1ccc(S(=O)(=O)NCCSc2nnnn2-c2ccccc2)cc1 | 0 | -1 | 2 | -1% | -2 | -3
COC(=O)C1=C(C)N(Cc2ccccc2)C(=O)N[C@H]1c1ccccc1 | 100* | -6 | 7 | -1% | 0 | -6
CC(=Nc1ccc(Br)cc1)c1sc2ccccc2c1O | 62* | -3 | 1 | 3% | 12 | 1
NS(=O)(=O)c1ccc(CCNCc2cc(Cl)ccc2OCc2ccccc2)cc1 | 57* | -6 | -2 | x | 0 | -6
CCOc1cc(/C=C2\SC(=S)N(C(C(=O)O)c3ccccc3)C2=O)ccc1O (centres undefined) | 172* | 4 | 2 | -1% | -1 | 1

Source: PubChem (National Center for Advancing Translational Sciences (NCATS))
